HCMV antiviral – blocks human cytomegalovirus replication; hit rate 4.5% among 410,000; HFF cells, HCMV-luciferase reporter, 72 h; active compounds read low; activity change, negative = inhibition, % at 57.5 µM; in the data active means activity change below about -60%; inconclusive means no clear call, values can overlap the other calls; inactive means above about -39%
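Compounds were evaluated in HFFs infected with an HCMV luciferase reporter virus (MOI 1 PFU/cell). Luciferase in lysates collected 72 h post infection served as the replication measure.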
HCV inhibitor – blocks hepatitis C virus; Huh7.5.1 HCVcc-Cre infection, luciferase reporter, 44 h; Potency, µM (series often up to 41.8 µM), most hits filed as inhibitors; hit rate 3.4% among 340,000; AID 651820; active means well fitted inhibition curve with a large enough effect; inconclusive means small, poorly fitted or top-dose-only effect, or another doubt; inactive means no such curve, though single readings can be large or run the other way
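1,000 cells/well; 4 h culture; + compound; + HCVcc-Cre (~0.5 moi); 44 h; luciferase substrate, RT 15 min; read 15 sec.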
VACV Venus inh – inhibitors of vaccinia virus (Venus reporter); Potency, µM (highest dose often 36.5 µM), hits mostly inhibitors; Vaccinia virus Venus reporter expression, fluorescence; AID 720580; hit rate 0.46% among 330,000; calls by dose curve; tested in A549 cells; further: nearly all actives have a fitted effect of over 30% in size
Vaccinia mCherry – vaccinia inhibition (mCherry reporter); Vaccinia virus mCherry reporter infection, fluorescence; Potency, µM (top dose mostly 36.5 µM), hits mostly inhibitors; hit rate 0.63% among 310,000; AID 720579; calls by dose curve; tested in A549 cells; further: nearly all actives have a fitted effect of over 35% in size
LASV entry inh – Lassa virus entry inhibition; Lassa virus pseudotype entry inhibition, cell reporter; Potency, µM (highest dose often 37.9 µM), usual class: inhibitors; hit rate 1.2% among 300,000; calls by dose curve; tested in HEK293 cells; further: nearly all actives have a fitted effect of over 50% in size
Marburg entry inh – Marburg virus entry inhibition; Potency, µM (series often up to 37.8 µM), most hits filed as inhibitors; hit rate 1.8% among 300,000; AID 540276; Marburg virus pseudotyped entry inhibition, cell reporter; calls by dose curve; tested in HEK293 cells
Hits are given with their value; - = inactive; ? = inconclusive; . = no result shown; [ ] = remark or other dose. Most compounds without a hit are left out; they make up all but 7.8% or so of the library.

SMILES | HCMV antiviral | HCV inhibitor | VACV Venus inh | Vaccinia mCherry | LASV entry inh | Marburg entry inh
CCCCS(=O)(=O)N1CCN(C(=N)N[N+](=O)[O-])CC1 | -62 | - | - | - | - | -
COc1ccc(OCc2nnnn2-c2ccccc2)cc1 | - | - | . | . | - | -
CSc1ccc(CN2CCN(C(=O)c3ccc([N+](=O)[O-])cc3)CC2)cc1 | -75 | ? | - | - | ? | ?
N=c1n(CCN2CCCC2)c2ccccc2n1CC(O)c1ccc(Cl)c(Cl)c1 (centres undefined) | -99 | 11µM | . | . | . | .
CC(=O)c1ccc(NC(=O)CSc2cn(CC(=O)N3CCCCC3)c3ccccc23)cc1 | - | . | - | - | - | .
COc1ccc(C(=O)N2CCC(c3nc(-c4ccc(S(=O)(=O)N5CCCC5)cc4)no3)CC2)cc1 | -81.2 | . | - | ? | - | ?
O=C(c1ccco1)N1CCCC(c2nc(-c3ccc(S(=O)(=O)NCc4ccccc4)cc3)no2)C1 (centres undefined) | -87.8 | ? | ? | - | ? | ?
Cc1ccccc1CN1[C@H]2CCCC[C@@H]2OCCS1(=O)=O | . | . | - | - | . | .
COc1cc(-c2nc3nc(C)cc(C)n3c2Nc2ccc(Cl)cc2)ccc1O | - | . | - | - | ? | -
CCC(=O)N1CCc2cc(S(=O)(=O)N(C)c3cccc(C)c3)ccc21 | - | . | - | - | - | -
Cc1ccc(/C=C2\SC(=S)N(CCCC(=O)Nc3cccnc3)C2=O)cc1 | . | - | - | - | ? | ?
N#C/C(=C\c1ccncc1)c1nc2ccccc2o1 | - | - | - | - | - | -
CCCCn1c(NS(=O)(=O)c2ccccc2)c(C(=O)OCC)c2nc3ccccc3nc21 | ? | ? | - | - | ? | 4.6µM
O=C(NCCc1ccc(Cl)cc1)Nc1ccc(F)cc1 | - | - | - | - | - | -
CCCn1c(CN(C)Cc2ccccc2)nc2c1c(=O)n(C)c(=O)n2C | -68.1 | 7.94µM | . | . | ? | ?
Cc1ccc(CN2C(=O)c3ccccc3NC2c2cc(Br)ccc2O)cc1 (centres undefined) | -79.4 | - | - | ? | ? | ?
O=C(Nc1cccc(NC(=O)c2cccs2)c1)c1ccc([N+](=O)[O-])o1 | -92.3 | 10µM | ? | ? | ? | ?
O=C(NCc1ccccc1)c1ccc(Cn2c(=O)c3cccn3c3cccnc32)cc1 | - | . | - | - | ? | .
CC(C)Oc1ccc(C(=O)NC2=NCCS2)cc1 | - | - | - | - | ? | 8.9µM
O=C1c2ccccc2NC(c2ccccc2)N1Cc1ccccc1 (centres undefined) | - | - | - | - | ? | -
OC(CN1CCOCC1)Cn1cnc2ccccc21 (centres undefined) | - | - | - | - | - | ?
CC(=O)c1c(C)[nH]c(C(=O)C(C)Sc2nnc(NC3CC3)s2)c1C (centres undefined) | - | 10µM | - | - | ? | ?
Cc1ncc2c(c1CNC(=O)/C=C/c1cccs1)CCN(C(=O)C1CC(=O)OC13CCCCC3)C2 (centres undefined) | . | . | - | - | . | .
O=C(CCc1nnc2n(Cc3ccccc3)c(=O)c3ccccc3n12)NCCCN1CCCCC1 | -62.0 | - | - | - | - | ?
CN1CCN(C2=C(Cl)C(=O)N(C3CCCCC3)C2=O)CC1 | -95.3 | ? | . | . | - | -
SMILES | HCMV antiviral | HCV inhibitor | VACV Venus inh | Vaccinia mCherry | LASV entry inh | Marburg entry inh
CC(NC(=O)C1CCN(S(=O)(=O)c2cccc3nonc23)CC1)c1ccccc1 (centres undefined) | -88 | - | - | - | - | -
C=CCN=C1NC(c2cccc(C(F)(F)F)c2)C(C(=O)OC)=C(C)N1CC (centres undefined) | . | . | . | . | . | -
Oc1ccccc1N=Nc1ccccc1O | -99.4 | 0.891µM | ? | ? | . | .
Oc1c(CNc2ccccc2)cc(COCc2ccccc2)c2cccnc12 | -100 | . | . | . | . | .
CN1Cc2cnnn2-c2ccccc2C1C#N (centres undefined) | -63.5 | -[8.37 µM] | - | - | . | .
COC1=C[C@H](C(=O)NCc2ccccc2)[C@H](C)[C@@H](c2ccccc2)CC1=O | . | . | . | . | . | -
CCOC(=O)C1(CC2CC2)CCN(Cc2cn(C)c3ccccc23)CC1 | ? | 10µM | - | - | ? | ?
COc1ccc(NC(=O)C(NC(=O)/C=C\c2ccc3c(c2)OCO3)c2ccccc2)cc1 (centres undefined) | ? | . | -[7.34 µM] | -[7.34 µM] | ? | ?
CCNc1ccc(S(=O)(=O)N(C)C)cc1NCC(=O)Nc1ccccc1F | - | ? | - | - | - | -
CCCCCCCCCn1ccc(=N)cc1 | -94.7 | 0.0398µM | ? | - | ? | ?
CCOC1=C2[C@@H](CN(S(=O)(=O)c3ccccc3C)[C@H]2c2ccc(Cl)cc2)[C@H]2C(=O)NC(=O)[C@H]2C1 | -76 | . | - | - | . | .
CCCc1c(NC(=O)Nc2ccc(F)cc2)cnn1-c1ccc(Cl)cc1 | -81 | - | ? | - | 5µM | ?
CCC(=O)Nc1ccccc1-c1nc2ccccc2n(CC(=O)Nc2ccccc2OC)c1=O | - | . | - | - | - | -
CCCCCCCn1ccc(=N)cc1 | -91.0 | 0.562µM | ? | . | ? | ?
Cc1ccc(Cc2c(C)nc3nc(SCC(=O)NCCCN4CCCCCC4)nn3c2C)cc1 | ? | ? | - | - | - | ?
Cc1ccc(-c2nn(-c3ccccc3)cc2CO)cc1 | - | - | - | ? | ? | -
Cc1ccccc1Nc1c(-c2ccsc2)nc2c(C)cccn12 | -84.4 | . | - | - | - | -
O=C(NCc1cccc(Cl)c1)c1ccc2nc(N3CCOCC3)sc2c1 | -80 | ? | - | - | . | .
CCNC(=O)C1CCCN(C(=O)c2cc(F)cc(F)c2)CC1 (centres undefined) | -93 | . | - | - | . | .
C[C@H]1CN=C(N(C)C)N1CCc1ccccc1 | -67 | - | - | - | . | .
CN(CC(=O)Nc1cccc(F)c1)C(=O)/C=C/c1ccc(S(=O)(=O)N2CCCCCC2)cc1 | - | - | ? | ? | - | ?
Clc1ccc(C2=NN(c3ccccc3)C(c3ccco3)C2)cc1 (centres undefined) | - | - | - | - | - | ?
COc1ccc(C#Cc2c(-c3ccccc3)n(C)c3ccccc23)cc1 | - | ? | - | - | . | .
COc1cc(NC(=O)c2ccc([N+](=O)[O-])o2)ccc1NC(=O)c1cccs1 | - | ? | 10µM | 10µM | ? | ?
CC(C)(C)c1ccc2c(c1)C(=O)c1ccccc1C2=O | - | - | - | - | 8.91µM | ?
SMILES | HCMV antiviral | HCV inhibitor | VACV Venus inh | Vaccinia mCherry | LASV entry inh | Marburg entry inh
CC(C(O)c1ccc(O)cc1)N1CCC(Cc2ccccc2)CC1 (centres undefined) | ? | ? | - | ? | 23µM | 21µM
COc1cc(NC(=O)CC2C(=O)N(c3cccc(C)c3)C(=O)N2Cc2ccc(F)cc2)cc(OC)c1 (centres undefined) | - | . | - | - | ? | .
Cc1ccc(C)c(-n2cc(CNCCCn3cccn3)c(-c3ccccc3)n2)c1 | -65.3 | ? | - | - | ? | 10µM
Cc1ccccc1CN1CCc2nnc(C(C)NC(=O)c3cc(F)ccc3F)n2CC1 (centres undefined) | . | . | - | - | . | .
Cc1ccc(CSc2nc(-c3ccc(C(C)(C)C)cc3)nc3cc(=O)[nH]n23)cc1 | -105 | . | - | - | - | .
CC(C)c1ccc(C(=O)NC2=NCCS2)cc1 | - | - | - | - | 16µM | 7.3µM
Cc1ccc(NC(=S)N(CCCN2CCCC2)Cc2cccn2Cc2ccc(Cl)cc2)cc1C | - | ? | - | ? | ? | ?
